High-throughput results: PubChem, National Center for Advancing Translational Sciences (NCATS)
Sm TGR inh: S. mansoni TGR enzyme inhibition | purified TGR, DTNB reduction, TNB absorbance 405 nm | Potency, µM (series often up to 114 µM), inactives show at the highest dose activity change, negative = inhibition, hits mostly inhibitors | 360,000 tested, 3% active; further: potency means the concentration at half of the fitted maximal effect; nearly all actives have a fitted effect of over 60% in size
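TGR 20 nM + NADPH 100 uM (dispensed conc.), cpd preinc 15 min RT; start with NADPH (500 uM addition) then DTNB (15 mM addition). Kinetic TNB absorbance, 405 nm filter. Four-parameter Hill fit across titration.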
FBPA Giardia inh: Giardia lamblia aldolase inhibition; Potency, µM (top dose mostly 59.6 µM), for inactives: top-dose activity, negative = inhibition, actives largely listed as inhibitors; A8B2U2; 290,000 tested, 0.71% active; purified Giardia FBPA; further: potency means the concentration at half of the fitted maximal effect; nearly all actives have a fitted effect of over 55% in size
Target sequence (A8B2U2 whole entry, looked up): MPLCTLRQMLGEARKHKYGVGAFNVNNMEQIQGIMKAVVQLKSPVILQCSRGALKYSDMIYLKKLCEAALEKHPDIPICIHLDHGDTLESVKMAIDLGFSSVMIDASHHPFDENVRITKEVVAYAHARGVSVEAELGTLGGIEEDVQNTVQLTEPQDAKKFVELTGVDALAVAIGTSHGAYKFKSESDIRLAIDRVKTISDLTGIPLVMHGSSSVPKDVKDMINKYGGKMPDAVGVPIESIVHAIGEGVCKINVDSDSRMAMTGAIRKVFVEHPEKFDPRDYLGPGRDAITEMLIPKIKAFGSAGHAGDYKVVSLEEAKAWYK
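40 nM FBPA preincubated 10 min at RT with compound (up to 57.5 uM final), then substrate plus GAPDH/TPI/NAD/arsenate coupling and diaphorase/resazurin added. Fluorescence read after 20 min at RT, 525/598 nm.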
HCMV inh: blocks human cytomegalovirus replication | 410,000 tested, 4.5% active | HFF cells, HCMV-luciferase reporter, 72 h; stronger effect = lower value | activity change, negative = inhibition, % at 57.5 µM; in the data active means activity change below about -60%; inconclusive means no clear call, values can overlap the other calls; inactive means above about -39%
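After 16 h attachment at 37C, HFF cells received test compound and HCMV-luciferase (1 PFU/cell); reporter luminescence read 72 h later, data normalized against buffer-only and known inhibitor Salinomycin.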
Pf growth 48h: inhibits P. falciparum growth in the first generation, 48 h | P. falciparum luciferase growth in erythrocytes, 48 h | Potency, µM (doses to about 28.7 µM), for inactives: at the highest dose activity change, negative = inhibition, actives largely listed as inhibitors | 310,000 tested, 5.9% active; further: potency means the concentration at half of the fitted maximal effect
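Luminescence readout; reporter = integrated firefly luciferase in P. falciparum. RBC culture at 2% hematocrit, 0.1% parasitemia final, 37 C/5% CO2; decreased signal taken as growth inhibition.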
Pf growth 96h: P. falciparum growth inhibition at 96 hours; P. falciparum luciferase reporter growth, 96 h; Potency, µM (highest dose often 28.7 µM), for inactives: top-dose activity change, negative = inhibition, actives largely listed as inhibitors; 320,000 tested, 6.9% active; further: potency means the concentration at half of the fitted maximal effect
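Cell-based qHTS: luciferase-tagged P. falciparum in erythrocytes (2% hematocrit, 0.05% parasitemia final) incubated with compounds for 96 hours, 37 C, 5% CO2; luciferase detection reagent then added and luminescence measured.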
Active calls of the source: *; ? = inconclusive; / = no result given; [ ] = another dose, or the depositor's remark. Shown are actives, neighbours in structure and some others; about 14% of the full set was active somewhere. Unless noted, the call rests on the fitted dose curve; in most records, active means well fitted curve in the direction sought with a large enough effect; inconclusive means small, poorly fitted or top-dose-only effect, or another doubt; inactive means no such curve, though single readings can be large; an effect the other way counts as inactive or inconclusive. On the % scale 0 is the no-effect control and ±100 the full control effect.

SMILES	Sm TGR inh	FBPA Giardia inh	HCMV inh	Pf growth 48h	Pf growth 96h
CCCCCCCCCCCCCCC(F)C(=O)O (centres undefined)	/	1.9%	/	/	/
COc1ccc(C(=O)N/C(=C\c2cccc3ccccc23)C(=O)NCCc2c[nH]c3ccccc23)cc1OC	-8.8%	0.4%	-8.9	2.94µM*	5.86µM*
CCn1c(=S)sc2c(=O)n(-c3ccccc3)c(=S)[nH]c21	22.4µM*	-14.8%	-94.1*	1.7%	-2.3%
CN1C(=O)C(C(Nc2ccccc2)c2ccccc2)c2ccccc21 (centres undefined)	/	/	-4.1	/	/
COCCCNC(=O)C[C@@H]1C[C@@]2(C(=O)OC)CC(C)(C)CC=C2N(Cc2ccc3c(c2)OCO3)C1=O	/	/	-62.4*	/	/
CC1(CC(=O)N/N=C/c2cc([N+](=O)[O-])c(O)cc2O)OCCO1	-19.7%	?	-4.5	-18.1%	-6.2%
C=CCN1CC(COCCCC)Oc2ccc(Cl)cc2S1(=O)=O (centres undefined)	/	/	-31.3	/	/
CC(C)n1cnc2c(NCc3ccccc3)nc(NCc3ccccc3)nc21	0.5%	-14.2%	-8.4	9.28µM*	9.28µM*
Cc1cccc(-n2c(O)c(C=NCCCN3CCOCC3)c3ccccc3c2=O)c1	-11.2%	-1.8%	-9.5	7.38µM*	?
COC(=O)[C@]1(Cc2ccccc2)N[C@H](c2ccc(-c3cccc(Cl)c3)cc2)[C@@H]2C(=O)N(C)C(=O)[C@@H]21	21.5%	/	4.2	13.1µM*	5.22µM*
COCCN(C(=O)CCC(=O)Nc1cc(C)on1)C(C(=O)NC1CCCC1)c1ccc(C)cc1 (centres undefined)	-1.4%	-3.3%	-30.1	-3.9%	?
COC(=O)c1ccccc1-c1ccc(C(c2c(C)[nH][nH]c2=O)c2c(C)[nH][nH]c2=O)o1	-1.2%	4.5%	-33.7	?	56.9%
COCCNC(=S)NC(=O)c1ccc(C(C)(C)C)cc1	39.8µM*	-13.0%	-34.9	35.5%[5.75 µM]	?
CCOc1c(C(N)=O)c(-c2ccccc2)c2c(=O)[nH]c3ccccc3n12	6.6%	7.8%	-60.2*	-16.7%	?
CC(=O)c1ccc(NC(=O)COc2ccccc2-c2nc(-c3cccc(C)c3)no2)cc1	-5.8%	/	6.0	/	/
Cc1cc(OCC(=O)Nc2c(C(=O)c3ccccc3)oc3ccccc23)cc(C)c1Cl	9.8%	/	3.9	/	/
COC(=O)c1c(SCC(=O)Nc2cccc(C(F)(F)F)c2)[nH]c2ccccc2c1=O	4.6%	/	16.3	/	/
CCN(CC)S(=O)(=O)c1ccc(N2CCOCC2)c(NC(=O)c2nn(C)c(=O)c3ccccc23)c1	/	/	-38.9	/	/
CC(C)NS(=O)(=O)c1ccc(CCC(=O)Nc2ccc3c(c2)OCCO3)cc1	-0.3%	1.9%	-18.2	4.65µM*	?
COC(CN(C(=O)CCl)C(C(=O)NC1CCCCC1)c1ccc(C)cc1)OC (centres undefined)	44.7µM*	-1.7%	-28.8	-11.8%	-5.7%
CC1CCC(C(O)(C(=O)c2ccccc2)c2ccccc2)C(=O)C1 (centres undefined)	/	/	-36.6	/	/
O=C(Cn1c(=O)c2cccn2c2ccc(F)cc21)Nc1cccc(F)c1	-0.3%	/	10.9	/	/
O=C1c2cccc3c(Nc4ccccc4Cl)c([N+](=O)[O-])cc(c23)C(=O)N1CCO	-24.6%	0.6%	-39.0	?	1.04µM*
COC(=O)C(CC(C)C)N(Cc1cc(OC)cc(OC)c1)S(=O)(=O)c1ccccc1Br (centres undefined)	/	/	-19.2	/	/
Oc1c(C(Nc2nccs2)c2ccc(C(F)(F)F)cc2)ccc2cccnc12 (centres undefined)	-13.3%	?	0.0	0.37µM*	-72.9%
SMILES	Sm TGR inh	FBPA Giardia inh	HCMV inh	Pf growth 48h	Pf growth 96h
O=C(O)CN1C(=O)C(=O)N(Cc2ccc(Cl)c(Cl)c2)C1=O	0.9%	1.1%	7.5	-3.2%	?
O=C1c2ccccc2C(=O)C1c1ccc(Br)cc1	-7.7%	-13.6%	-32.1	?	15.1µM*
O=C(c1ccccc1NS(=O)(=O)c1cccc([N+](=O)[O-])c1)N1CCCC1	-25.8%	-10.9%	-78.5*	24.3%	?
COc1cccc(/C=N/Nc2nc3ccccc3n3cnnc23)c1O	-10.7%	-29.9%	-102.9*	?	?
Cc1ccc(NC(=O)c2cc(-c3cccs3)nc3ccccc23)c(C)c1	4.9%	/	7.3	/	/
CN1/C(=C\C(=O)C[n+]2ccc3ccccc3c2)C(C)(C)c2ccccc21	-18.1%	-2.4%	-96.5*	?	1.04µM*
